Source: PubChem BioAssay
Pf apPOL inh – Pf-apPOL inhibitors, biochemical, fluorescence. AID 1794808, 2022. 210,000 tested, 0.25% active. Recombinant Pf-apPOL, molecular beacon fluorescence, 1.5 h. inhibition, % at 10 µM. Plasmodium falciparum apicoplast DNA polymerase (apPOL)
mHTT CaM bind – mutant huntingtin-calmodulin interaction inhibitors – biochemical, AlphaScreen, primary screen. AlphaScreen His-mHTT/GST-CaM binding, luminescence. inhibition, % at 15 µM. 190,000 tested, 3.6% active. AID 1671202, 2021
Each line names hits and unclear results; the compound was inactive in the other large screens; ! = a repeat was not active. Compounds with a hit are over-represented: about 3.6% of the library has one in this group of screens. No stated cut-off is given here; in the data, active means inhibition above about 50%; inactive means the rest.

C(=Nc1cccnc1)c1c[nH]c2ccccc12	none (no result: Pf apPOL inh)
COc1ccc(Cl)cc1NC(=O)N1CCCC1c1nc(-c2ccccc2)no1 (stereo not drawn)	none
O=C1C(=O)N(Cc2ccc(Cl)cc2)c2ccc(Cl)cc21	mHTT CaM bind 78!
Cc1ccc(-n2nc3c(c2NC(=O)/C=C/c2ccccc2)CSC3)cc1	none
COc1ccc(CCC(=O)NCC2(c3cccs3)CCCC2)cc1	none
COc1ccc(CN2CCc3nc(Nc4ccc5c(c4)OCCO5)ncc3C2)cc1OC	none
CC(C(=O)O)N1C(=O)C2CC=C(Cl)CC2C1=O (stereo not drawn)	none
Cc1ccccc1C1CCCN1C(=O)Cc1cccc(Cl)c1 (stereo not drawn)	none
Oc1ccccc1-c1cc(-c2cccc(Br)c2)n[nH]1	mHTT CaM bind 96
N#C/C(=C\c1cn(Cc2ccccc2Cl)c2ccccc12)c1nn(CCO)c(N)c1C#N	none
Clc1ccccc1CN1CCc2nc(Nc3ccc4c(c3)OCCO4)ncc2C1	mHTT CaM bind 78
O=C(Nc1ccc(Cl)c(-c2nc3ccccc3[nH]2)c1)c1ccc(Br)o1	none
COc1cc(Cl)c(NC(=O)C2CCCN(c3nccc4sccc34)C2)c(OC)c1 (stereo not drawn)	mHTT CaM bind 60
Cc1ccc2c(c1)/C(=C/c1ccc(Cl)cc1)C(=O)N2	none
O=C(c1cccnc1)N1CCN(c2ccc([N+](=O)[O-])cc2)CC1	none
Cc1c(C)n(CC(O)CNC2CCCCC2)c2ccccc12 (stereo not drawn)	none
CC(C)NC(=O)c1ccc(OCC2CCN(C(=O)C3CCCO3)CC2)cc1 (stereo not drawn)	none
Cc1c(N=Cc2ccc(O)c(Br)c2)c(=O)n(-c2ccccc2)n1C	none
C=CC(=O)Nc1ccc(-c2nc3ccc(NC(=O)C=C)cc3[nH]2)cc1	none
Cc1cccc(NC(=O)COc2ccc(Cl)cc2)c1C	none
Cc1ccc(S(=O)(=O)N2C=Cc3ccccc3C2c2c[nH]c3ccccc23)c(C)c1 (stereo not drawn)	mHTT CaM bind 55
COCCN=C1Nc2ccccc2NC12CCCN(C(=O)Cc1cccc(OC)c1)C2 (stereo not drawn)	none
COc1ccc(-c2cc3nc4c(c(=O)n3[nH]2)CN(C(=O)c2ccc(C)c(F)c2)CC4)cc1	mHTT CaM bind 80
CCCN1CCN(C(=O)C2CCc3nc(N4CCN(C(=O)CC)CC4)sc3C2)CC1 (stereo not drawn)	none
COCCCn1c(C(=O)O)cc2c(=O)n(C)c(=O)n(C)c21	none
O=C(c1csc(CN2CCN(Cc3ccccc3)CC2)n1)N1CCOCC1	none
OCCN(CCO)c1nc(N2CCCCC2)c2nc(N(CCO)CCO)nc(N3CCCCC3)c2n1	Pf apPOL inh 61 (no result: mHTT CaM bind)
COc1ccc(-c2n[nH]c3c2C(c2ccc(OC)c(OC)c2)N(c2ccccc2)C3=O)cc1 (stereo not drawn)	none
O=C(c1ccc2ncccc2c1)N1CCc2nc3cc(-c4ccccc4)[nH]n3c(=O)c2C1	Pf apPOL inh 96, mHTT CaM bind 99
Cc1ccccc1-n1nc2c(c1NC(=O)c1ccccc1[N+](=O)[O-])CSC2	none
Cn1cccc(C(=O)NC2CC(=O)N(C3CC3)C2)c1=O (stereo not drawn)	none
Cc1cc(C(O)=C2C(=O)C(=O)N(CCN(C)C)C2c2ccncc2)ccc1OCC(C)C (stereo not drawn)	none
CNC(=O)C1CCN(c2nc3ccc(-c4ccccc4)nc3s2)CC1	none
Cc1cccc(CC(=O)N2CCC3(C2)Nc2cccnc2NC3=NC(C)(C)C)c1 (stereo not drawn)	none
Cc1ccc([N+](=O)[O-])cc1NC(=O)CC(NCCCO)C(=O)O (stereo not drawn)	none
COc1cc(OC)c2ccc(=O)oc2c1C(CCN1CCCC(C)C1)c1ccc2c(c1)OCO2 (stereo not drawn)	none
C(=Nc1c(-c2ccccc2)nc2n1CCS2)c1ccccc1	mHTT CaM bind 59
CC1(C)CC(=O)C2=C(C1)N=C1c3ccccc3C(=O)C1C2c1ccc([N+](=O)[O-])cc1 (stereo not drawn)	none
O=C(c1cn(-c2ccc(F)cc2F)c(=O)c2ccccc12)N1CCC(Cc2ccccc2)CC1	mHTT CaM bind 61
CCCN(C)C(=O)C1CCN(c2cnn(CCC)c(=O)c2)CC1	none
C=CCc1nc2c(c(=O)n1Cc1ccccc1)C(C)(C)Cc1ccccc1-2	none
CC(C)Oc1ccc(CN2CCc3nc(Nc4ccc5c(c4)OCCO5)ncc3C2)cc1	mHTT CaM bind 72
COc1cc(C2CC(c3ccccc3O)=NN2)ccc1O (stereo not drawn)	mHTT CaM bind 89
CCCn1c(=O)c(N2CCC(NC(=O)NCc3cccc(OC)c3)CC2)nc2ccccc21	none
Cc1nc(CC(=O)NC2CCc3[nH]c4ccc(Cl)cc4c3C2)c(C)s1 (stereo not drawn)	mHTT CaM bind 99
CCn1ccc2oc(C)c(C(=O)N3CCN(c4ccc(Cl)cc4)CC3)c2c1=O	none
CC(=O)c1cccc(NC(=O)N2CCCC3(C2)Nc2ccccc2NC3=NC(C)(C)C)c1 (stereo not drawn)	none
CCC(=O)N1CCCC(c2ccnc(Nc3ccc(OC)cc3)n2)C1 (stereo not drawn)	none
O=C(NC(C(=O)N1CCOCC1)C12CC3CC(CC(C3)C1)C2)C1CCCCC1 (stereo not drawn)	none
COc1ccc(NC(=O)CN(c2ccc(C)cc2)S(=O)(=O)c2ccc(F)cc2)cc1OC	Pf apPOL inh 90
COc1ccccc1NC(=O)CN1CCC2(CC1)N=C(c1cccc(C)c1)C(=O)N2	mHTT CaM bind 50
Cc1ccc(-n2nc(C)c3sc(N4CCCN(C(=O)C5CCCC5)CC4)nc32)cc1	none
COc1cccc(/C=C(\C#N)c2nc(-c3cccc([N+](=O)[O-])c3)cs2)c1OC	none
COCCn1cc2c3c(cccc31)CN(C(=O)c1cccc(Cl)c1)CC2	mHTT CaM bind 65
O=S(=O)(Nc1ccc(C(F)(F)F)cc1)c1ccc2nc(-c3ccccc3)[nH]c2c1	none
N#CC1=C(N)Oc2n[nH]c(-c3ccc(Br)cc3)c2C1c1cn[nH]c1-c1ccc(F)cc1 (stereo not drawn)	mHTT CaM bind 59
O=C(NCc1ccco1)C1CCN(c2nn3c(=O)c4c(nc3s2)CCCC4)CC1	none
COc1ccc(NC(=O)N2CC3CCCN3c3ccccc32)cc1 (stereo not drawn)	mHTT CaM bind 62
CCCCC(=O)NC(c1ccc(N(CC)CC)cc1)c1ccc2cccnc2c1O (stereo not drawn)	mHTT CaM bind 98
CCCn1cc2c3c(cccc31)CN(C(=O)COc1ccccc1)CC2	mHTT CaM bind 50
COc1ccc(-c2nnc(C)c(NC3CCCC3)n2)cc1	mHTT CaM bind 52
Nc1ccc(Cl)cc1C(O)c1ccccc1 (stereo not drawn)	none
O=c1[nH]c2ccc(N=Cc3cc([N+](=O)[O-])c(Cl)cc3Cl)cc2[nH]1	mHTT CaM bind 94.0
c1ccc(-c2nnc3n2C2(CCCC2)Cc2ccccc2-3)cc1	none
Cc1nn(CC(=O)Nc2ccccc2C(F)(F)F)c(C)c1[N+](=O)[O-]	none
COCC(=O)N1CCC(COc2ccc(C(=O)N3CCCCC3)cc2)CC1	none
O=[N+]([O-])c1ccc(Sc2nc3ccccc3o2)c([N+](=O)[O-])c1	none
CC(C)CC(=O)N1CCCC(COc2cccc(C(=O)NC3CC3)c2)C1 (stereo not drawn)	none
Oc1ccc(/C=C/c2nc(-c3ccccc3O)n(-c3ccccc3)n2)cc1	mHTT CaM bind 92
CCn1c(/C=C/c2ccccc2Cl)nc2ccccc2c1=O	none
Cc1ccccc1C(=O)Nc1ccc(N2CCCC2)cc1	none
Cc1nc2c(C(=O)NCCC(C)C)cnn2c(C)c1Cc1cccc(Cl)c1	none
